Laboratory results reported in PubChem BioAssay AID624404 (Broad Institute, 2012).
About 710 (39%) of roughly 1,800 compounds were called active. Not shown: some 28% with an inconclusive outcome.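 Rule for the calls: active = luciferase signal rise whose fitted curve crosses a set activity limit at or below the top valid tested dose; inconclusive = flat fit with 30 to 70% rise, or poor fit; inactive = signal falling, flat within 30%, or crossing above top dose.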 A selection follows. Entries with a potency or affinity are not part of this list.

Assay: reporter signal increase, D54 LucT cells – cell-based, luminescence, cherry pick, counter-screen for N-linked glycosylation inhibitor project, dose response (AID 624404)
Conditions: D54 LucT luciferase reporter counterscreen, 24 h; series mostly up to 19.5 µM

Row | SMILES | outcome
1 | COC(=O)C(=Cc1ccc(-c2ccsc2C(=O)OC)o1)C(=O)OC | inactive
2 | O=c1c2ccccc2sc2c(CO)ccc(NCCN3CCCCC3)c12 | inactive
3 | Cc1ccc2cc3c(N)c4c(C)ccc(C)c4nc3nc2c1 | inactive
4 | CC1=Nc2cc(C(=O)NCC3CCCO3)ccc2Sc2ccc(Br)cc21 (stereo not given) | inactive
5 | CCC1=Nc2cc(C(=O)NCc3ccco3)ccc2Sc2ccc(Cl)cc21 | inactive
6 | O=C(/C=C/c1ccc([N+](=O)[O-])cc1)/C=C/c1ccco1 | inactive
7 | CC(NC(=O)c1cccc2ccccc12)c1ccc2c(c1)CCCC2 (stereo not given) | inactive
8 | CCOc1ccc2[nH]c(=O)c(CN(Cc3ccc(F)cc3)C(=O)c3ccco3)cc2c1 | inactive
9 | O=C(Oc1c(Cl)cc(Cl)c2cccnc12)c1ccco1 | inactive
10 | COc1cc2cc(/C=C/C(=O)c3ccco3)c(Cl)nc2cc1OC | inactive
11 | CN(C)c1ccc(CNC(=O)C2(C)Cc3c(-c4ccc5c(c4)OCO5)ccnc3O2)cc1 (stereo not given) | inactive
12 | CC1=C([N+](=O)[O-])C(c2ccccc2)C2=C(N1)c1ccccc1C2=O (stereo not given) | inactive
13 | CCCCCCCCn1c2c(c(=N)c3c1CCC3)CCCC2 | inactive
14 | COc1cc(/C=N\NC(=O)c2sc(N)nc2C)cc(OC)c1OC | inactive
15 | C#CC[N+](C)(C)CCCCCCCCCCCC | inactive
16 | CCc1ccc(Nc2n[n+](-c3ccccc3)c(-c3ccc(N(CC)CC)cc3)s2)cc1 | inactive
17 | CN(Cc1ccc(Cl)s1)C(=O)CCl | inactive
18 | COC(=O)CNC(c1ccccc1)c1cc(Br)ccc1NC(=O)CCN1CCOCC1 (stereo not given) | inactive
19 | NS(=O)(=O)c1cc(C(=O)NCCOc2ccccc2)c(Cl)cc1Cl | inactive
20 | COc1ccc(C=CC(=O)c2ccc(OC)c(OC)c2O)cc1OC | inactive
21 | COc1ccc(/C=C/C(=O)c2ccc3c4c(cccc24)CC3)cc1 | inactive
22 | COc1ccc(OC(=O)N2C/C(=C/c3ccccc3)C(=O)/C(=C\c3ccccc3)C2)cc1 | inactive
23 | COc1cc(/C=C/C(=O)c2ccc(Cl)s2)cc(OC)c1O | inactive
24 | O=CC1=C(c2ccccc2)Oc2ccccc2O1 | inactive

Row | SMILES | outcome
25 | Nc1nonc1-c1nc2ccccc2n1Cc1ccccc1 | inactive
26 | Cc1noc2ncnc(Sc3ccc(Br)cc3)c12 | inactive
27 | COc1ccc(C=CC(=O)c2c(OC)cc(OC)c(OC)c2O)cc1 | inactive
28 | COc1cc(O)c(C(=O)/C=C/c2ccccc2)c(OC)c1 | inactive
29 | CCOC(=O)C(=Cc1ccc(-c2ccsc2C(=O)OC)o1)C(=O)OCC | inactive
30 | Oc1cc(NCc2ccc(Cl)cc2)cc2cccnc12 | inactive
31 | COc1cc(CNc2ccc(O)cc2)cc(Br)c1OCc1ccccc1 | inactive
32 | CCOc1ccc(-n2c(C)cc(C(=O)CCl)c2C)cc1 | inactive
33 | CC(=O)n1cc(/C=N/NC(=O)c2sc(C)nc2C)c2ccccc21 | inactive
34 | COc1ccc(Nc2c3ccccc3nc3ccccc23)cc1 | inactive
35 | COCCOC(=O)c1[nH]c2c(c1C)C(=O)CC(c1ccco1)C2 (stereo not given) | inactive
36 | CN(C)CCCNc1cc(-c2ccccc2)nc2cc(-c3cccc(F)c3)nn12 | inactive
37 | CCCCCC[n+]1ccccc1/C=C/c1ccc(N(C)C)cc1 | inactive
38 | CCN(CC)S(=O)(=O)c1ccc(-c2nnc(SCC(=O)N3CCc4ccccc43)o2)cc1 | inactive
39 | Cc1ccc(Oc2ccc(S(=O)(=O)N3CCOCC3)cc2C(N)=O)c(-n2nc3ccccc3n2)c1 | inactive
40 | O=C(c1ccc(Cl)cc1)C(CN1CCCCC1)c1ccccc1 (stereo not given) | inactive
41 | Nc1ccc2nc(-c3ccccc3)c(-c3ccccc3)nc2c1 | inactive
42 | O=S(=O)(Nc1cccc2cccnc12)c1ccc(S(=O)(=O)N2CCCC2)cc1 | inactive
43 | COc1ccc2nc3c(cc2c1)c(NC(=O)CC(C)C)nn3CC(C)C | inactive
44 | O=C(Nc1c2ccccc2nc2ccccc12)C(Cl)(Cl)Cl | inactive
45 | CN1CC(=O)N2C(c3ccc(Cl)cc3)c3[nH]c4ccccc4c3C[C@H]2C1=O (stereo not given in full) | inactive
46 | COc1ccc(Cn2c(=O)c3[nH]cnc3n(-c3ccccc3C)c2=O)cc1 | inactive
47 | Cc1cc(-n2c(SCC(=O)NCCC3=CCCCC3)nc3n[nH]c(C)c3c2=N)ccc1Cl | inactive
48 | CCN(CC)CCCNC(=O)CSc1c2c(nc3cc(Cl)ccc13)CCCC2 | inactive

Row | SMILES | outcome
49 | CCOC(=O)c1[nH]c2ccc(F)cc2c1NC(=O)C(C)N1CCc2cc(OC)c(OC)cc2C1 (stereo not given) | inactive
50 | CCN(CC)c1ccc(NC(=O)CC2Oc3ccccc3NC2=O)c(C)c1 (stereo not given) | inactive
51 | COc1ccc(C2C3=C(COC3=O)Oc3cc4c(cc32)OCO4)cc1OC (stereo not given) | inactive
52 | Cc1ccc(C)c(NC(=O)Cn2nnc(C(=O)NCc3ccco3)c2N)c1 | inactive
53 | COc1cc(NC(=O)NCc2ccco2)ccc1-c1ccc(NC(=O)NCc2ccco2)cc1OC | inactive
54 | C=CCOc1ccccc1C(=O)/C=C1/C(=O)Nc2ccccc21 | inactive
55 | c1cnc2nc3c4ccccc4c4ccccc4c3nc2c1 | inactive
56 | CCn1c(SCC(=O)Nc2ccc(C(C)=O)cc2)nc2c([nH]c3ccccc32)c1=O | inactive
57 | Cc1ccc(C(C)C)c(OCc2nnc(SCC(=O)Nc3ncc(C)s3)n2C)c1 | inactive
58 | Cc1cc(C)c(NC(=O)CSc2nc(COc3ccccc3)nc3ccccc23)c(C)c1 | inactive
59 | COc1ccc(-c2nnc(SCC(=O)Nc3ncc(C)s3)n2-c2ccccc2)cc1OC | inactive
60 | COc1ccc2c(c1)c1ccc3c(c1n2C)C(=O)C=CC3=O | inactive
61 | CC1(C(=O)NCc2ccc(F)c(F)c2)Cc2c(-c3ccc4c(c3)OCO4)ccnc2O1 (stereo not given) | inactive
62 | O=C(N/N=C/c1cccc(Br)c1)c1ccc(N2CCCC2=O)cc1 | inactive
63 | CC(=O)/C=C/c1ccccc1Oc1c(F)c(F)nc(F)c1F | inactive
64 | CC(=O)N1c2ccccc2C(=O)C1N(C)c1ccc(C)cc1 (stereo not given) | inactive
65 | COc1ccc(CCn2c(=N)c(C(=O)NCC3CCCO3)cc3c(=O)n4cccc(C)c4nc32)cc1 (stereo not given) | inactive
66 | COc1ccc(CCn2c(=N)c(C(=O)NCCN3CCOCC3)cc3c(=O)n4cccc(C)c4nc32)cc1OC | inactive
67 | COc1ccc(NC(=O)COC(=O)/C=C/C(=O)OCC(=O)Nc2ccc(OC)c(Cl)c2)cc1Cl | inactive
68 | Cn1cnc([N+](=O)[O-])c1S(=O)(=O)Oc1ccccc1 | inactive
69 | CCOc1ccc(Nc2c3ccccc3nc3ccccc23)cc1 | inactive
70 | CCOc1ccc(Nc2nnc(SCc3nc4ccccc4c(=O)[nH]3)s2)cc1 | inactive
